Only some compounds are listed: those with a hit (about 12% of all), similar ones and a draw of the others.
TDP1 inh = TDP1 (human) enzyme inhibition; Q9NUW8; recombinant TDP1, AlphaScreen DNA substrate cleavage; Potency, µM (series often up to 130 µM), without a hit: top-dose activity change, negative = inhibition, actives largely listed as inhibitors; 350,000 tested, 0.28% active; also: % is scaled to controls: 0 for no effect and ±100 for the full control effect; nearly all actives have a fitted effect of over 40% in size
Target sequence (Q9NUW8 whole entry, looked up): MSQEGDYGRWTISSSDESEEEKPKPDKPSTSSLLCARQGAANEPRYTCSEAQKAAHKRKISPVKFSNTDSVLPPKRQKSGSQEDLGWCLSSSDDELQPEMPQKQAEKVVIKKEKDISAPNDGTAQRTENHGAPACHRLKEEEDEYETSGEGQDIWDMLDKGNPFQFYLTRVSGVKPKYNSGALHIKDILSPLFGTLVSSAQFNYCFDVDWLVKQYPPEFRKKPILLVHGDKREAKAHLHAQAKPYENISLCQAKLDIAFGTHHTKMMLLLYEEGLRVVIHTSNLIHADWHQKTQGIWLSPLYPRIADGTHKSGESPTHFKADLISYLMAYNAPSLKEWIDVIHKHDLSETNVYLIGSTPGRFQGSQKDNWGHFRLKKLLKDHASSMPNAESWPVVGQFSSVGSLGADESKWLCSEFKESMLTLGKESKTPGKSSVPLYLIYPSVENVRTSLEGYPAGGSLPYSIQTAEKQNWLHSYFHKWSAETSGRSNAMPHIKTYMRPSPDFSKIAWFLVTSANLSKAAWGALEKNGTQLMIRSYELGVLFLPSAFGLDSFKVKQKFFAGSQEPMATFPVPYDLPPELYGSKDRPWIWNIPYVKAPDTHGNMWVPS
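Recombinant human Tdp1 (E. coli-expressed, 1 nM final) preincubated with compounds 15 min at room temperature, then 5'-biotin/3'-phosphotyrosine-FITC DNA substrate (15 nM final) added for 5 min. AlphaScreen beads (10 ug/ml final) added 10 min; cleavage lowers signal.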
JMJD2A Tudor = blocks the human JMJD2A Tudor domain; O75164; AlphaScreen JMJD2A-Tudor / H3K4me3 peptide binding; AID 504339; 390,000 tested, 4.4% active; Potency, µM (top dose mostly 114 µM), for inactives: at the highest dose activity change, negative = inhibition, hits mostly inhibitors; also: % is scaled to controls: 0 for no effect and ±100 for the full control effect; nearly all actives have a fitted effect of over 50% in size
Sfp PPTase inh = blocks B. subtilis Sfp PPTase activity. Q9F4F7. Biochemical Sfp PPTase activity, qHTS. Potency, µM, without a hit: largest response in the series, negative = inhibition, most hits filed as inhibitors. 310,000 tested, 3.5% active;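 also: the enzyme is Sfp with the accession as filed and its product quenches rhodamine fluorescence; 0% = enzyme reaction without inhibitor and -100% = no enzyme wells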
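Step 1, compound plus 15 nM Sfp-PPTase, 15 min, room temperature. Step 2, add rhodamine-CoA (5 uM) and BHQ-2-YbbR (12.5 uM). Step 3, read 525/598 nm fluorescence at 0 and 30 min.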
HP1b binding inh = HP1-beta chromodomain-methylated histone interaction inhibition; P83916; AlphaScreen HP1-beta / biotin-H3K9me3 peptide binding; Potency, µM (doses to about 114 µM), inactives show at the top dose activity change, negative = inhibition, hits mostly inhibitors; 390,000 tested, 0.56% active; also: nearly all actives have a fitted effect of over 70% in size
Target sequence (P83916 whole entry, looked up): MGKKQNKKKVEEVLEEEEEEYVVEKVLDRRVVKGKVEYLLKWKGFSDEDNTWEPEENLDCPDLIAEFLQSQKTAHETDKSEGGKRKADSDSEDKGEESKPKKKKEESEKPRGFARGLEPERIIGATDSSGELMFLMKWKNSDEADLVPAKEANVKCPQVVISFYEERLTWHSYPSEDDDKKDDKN
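Compound inhibition of the preformed complex between 50 nM HP1-beta and 50 nM biotinylated H3K9me3 peptide was read by AlphaScreen. Buffer was PBS pH 7.4 with 0.01% Tween-20. Incubations ran 30 min at room temperature, with 10 ug/mL donor/acceptor beads.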
G9a block = G9a (human) methyltransferase inhibition | Potency, µM (series often up to 102 µM), for the others: top-dose activity, negative = inhibition, most hits filed as inhibitors | 350,000 tested, 8.8% active | G9a H3K9 monomethylation, AlphaScreen, 2 h; also: % is scaled to controls: 0 for no effect and ±100 for the full control effect; nearly all actives have a fitted effect of over 75% in size
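Compounds were preincubated with 20 nM G9a for 15 min, after which biotinylated H3K9 peptide (500 nM) and SAM (20 uM) started a 2 h room-temperature reaction. Monomethylated product was quantified by antibody-based AlphaScreen chemiluminescence.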
BAZ2B block = blocks human BAZ2B; Q9UIF8; AlphaScreen BAZ2B-H3K14Ac peptide displacement; Potency, µM (top dose mostly 114 µM), without a hit: top-dose activity change, negative = inhibition, usual class: inhibitors; 360,000 tested, 4.4% active; AID 504333; also: % is scaled to controls: 0 for no effect and ±100 for the full control effect; nearly all actives have a fitted effect of over 60% in size
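Complex of BAZ2B and biotin-H3K14Ac (50 nM apiece) forms over 30 min at RT, then faces library compounds up to 110 uM for another 30 min; AlphaScreen beads added, 20 min dark incubation, luminescence read.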
* hit, by the source's call; ? = inconclusive; . = no result shown; [ ] = another dose, or the depositor's remark. Calls follow the shape of the dose curve; as a rule, active = well fitted curve in the direction sought with a large enough effect; inconclusive = small, poorly fitted or top-dose-only effect, or another doubt; inactive = no such curve, though single readings can be large; an effect the other way counts as inactive or inconclusive. Potency is read from the fitted curve at half-maximal effect.

SMILES | TDP1 inh | JMJD2A Tudor | Sfp PPTase inh | HP1b binding inh | G9a block | BAZ2B block
Cc1nnc(NC(=O)CSc2ncc(-c3ccccc3)[nH]2)s1 | . | -9.6% | -26.6% | 31.8% | 24.3%[12.7 µM] | -22.8%
Cc1cccc(NNC(N)=S)c1 | 0.6% | -18.9% | 14.1µM* | -15.6% | 39.8µM* | ?
COc1ccc(N2CC(NC(=O)c3ccc(S(=O)(=O)N4CCCCC4)cc3)CC2=O)cc1OC (stereo not given) | 7.8% | -12.3% | . | 24.7% | 6.9%[59 µM] | -4.2%
Cc1ccc(C(=O)NC2CCCc3ccccc32)cc1[N+](=O)[O-] (stereo not given) | 5.4% | -29.5% | -3.7% | 0.4% | 9.7% | -13.0%
N#Cc1cccc(-n2nnnc2-c2ccccn2)c1 | 3.1% | -8.5% | 4.5% | 17.8% | -15.2% | 6.2%
O=C(CCCc1c[nH]c2ccccc12)NCCc1c[nH]c2ccccc12 | -4.0% | ? | 18.0% | ? | 44.7µM* | ?
CC(=O)[C@@H]1[C@@H]2C(=O)N(c3ccc(F)c(Cl)c3)C(=O)[C@@H]2C2c3ccccc3C=CN21 (stereo not given in full) | 2.7% | . | 11.0% | . | 6.31µM* | -5.6%
CCOc1ccccc1-n1cc2c(c1-c1ccc(OC)cc1)c(=O)n(C)c(=O)n2C | 3.7% | -29.5% | . | 6.8% | ? | -24.2%
COc1ccc2nc3oc(C(=O)N4CCN(c5cc(C)ccc5C)CC4)cc3cc2c1 | -7.0% | -8.3% | . | 17.2% | -27.6%[59 µM] | .
COc1ccc(N=C2S/C(=C\c3ccc(OCC(=O)O)cc3)C(=O)N2CCc2c[nH]c3ccccc23)cc1 | 8.1% | 8.91µM* | ? | 17.8µM* | -195.0%[59 µM] | 14.1µM*
Cc1ccc(NC(=O)C(=O)NCc2ccco2)cc1 | -4.8%[12.3 µM] | -9.2% | . | 29.8% | 7.0%[59 µM] | 2.1%
COc1ccc(N(Cc2cc3ccc(C)cc3[nH]c2=O)C(=O)c2ccco2)cc1 | 4.2% | -1.1% | ? | 34.2% | 70.8µM* | 12.3%
O=C(/C=C/c1ccco1)N1CCN(S(=O)(=O)c2ccc(F)c(F)c2F)CC1 | 2.5% | -7.7% | 39.8µM* | 27.7% | ? | -22.6%
O=C1CCC[C@H]2c3[nH]c4ccccc4c3CCN12 | . | -17.7% | . | 1.7% | . | .
O=C(Nc1ncn[nH]1)c1c(Cl)ccc(Cl)c1Cl | 7.9% | -2.2% | 15.4% | 30.9% | 24.5%[59 µM] | 30.6%
NC(=O)CN(C/C=C/c1ccccc1)C/C=C/c1ccccc1 | 4.4% | 20µM* | -29.9% | ? | . | ?
NC(=O)c1c(NC(=O)c2ccccc2C(=O)O)sc2c1CCCC2 | 4.1% | -6.3% | 5.8% | 34.5% | 17.6% | ?
CCOC(=O)CSc1nc2cc(C(=O)N3CCC(C(N)=O)CC3)ccc2c(=O)n1-c1ccccc1 | -5.5% | -10.9% | 14.1% | 21.7% | -31.6%[12.7 µM] | -6.7%
C=CCOC(/C=C/c1ccccc1)CC (stereo not given) | 4.4% | -7.6% | -0.4% | 31.5% | . | .
Cc1ccc(NC(=O)c2ccc3c(c2)NC(=O)CS3)nc1 | -7.0%[0.505 µM] | -21.1% | . | ? | 10µM* | -18.4%
CCCn1c(SCC(=O)c2c(N)n(C3CC3)c(=O)[nH]c2=O)nnc1-c1ccncc1 | 0.4% | -14.5% | . | 31.4% | ? | 7.5%
Cc1ccc(NC(=O)c2cc(-c3ccc(C)o3)nc3ccccc23)cc1 | 2.0% | 79.4µM* | 10µM* | -15.1% | 10µM* | -4.2%
CC(C)C[C@H](NC(=O)[C@H](Cc1ccccc1)C[C@@H](O)[C@H](Cc1ccccc1)NC(=O)OC(C)(C)C)C(=O)N[C@@H](Cc1ccccc1)C(N)=O | 4.9% | . | -12.1% | . | . | .
CCN1c2ccccc2-c2nc(SCC(=O)Nc3cc(C)c(Cl)cc3OC)ncc2S1(=O)=O | 7.9% | -24.4% | . | ? | -40.4%[59 µM] | -12.9%
COc1ccc(C)cc1NC(=O)CSc1nnc(-c2ccco2)n1Cc1ccco1 | 1.9% | ? | -18.9% | -18.6% | 56.2µM* | -35.6%
SMILES | TDP1 inh | JMJD2A Tudor | Sfp PPTase inh | HP1b binding inh | G9a block | BAZ2B block
COc1cccc(NC(=O)CSc2nnc(Cc3cccn3C)n2-c2ccc(F)cc2)c1 | 12.0% | ? | -15.2% | 13.5% | ? | 50.1µM*
COc1ccc(CN2CCN(c3ccccc3OC)CC2)c(OC)c1 | . | 20µM* | -15.8% | -33.2% | -9.1%[0.501 µM] | ?
O=S1(=O)c2ccccc2N=NN1Cc1ccc(Cl)c(Cl)c1 | -1.0% | . | 56.2µM* | . | 2.82µM* | 79.4µM*
Cc1ccc(C(=O)NN2C(=O)/C(=C/c3cn(C)c4ccccc34)SC2=S)cc1 | 8.0% | -19.2% | -1.9% | -14.8% | 22.2%[59 µM] | 9.5%
COc1ccc(N2CCN(C(=O)CCCNC(=O)Cn3cnc4sc(C)c(C)c4c3=O)CC2)cc1 | 0.4% | -17.2% | 9.6% | 16.3% | 50.1µM* | -2.9%
CCOc1ccc(C(=O)Nc2ncn[nH]2)cc1 | 3.6% | -17.7% | 1.1% | 32.2% | -6.7% | 50.1µM*
COc1cc(C#Cc2c(-c3cncn3C)n(C)c3ccc(-c4ccc(OC)c(OC)c4)cc23)cc(OC)c1 | 1.4% | 44.7µM* | . | -8.7% | -3.5%[0.501 µM] | ?
Cc1ccccc1NC(=S)N1CCN(c2ccccc2C)CC1 | . | -10.3% | 22.0% | 37.1% | . | 9.8%
NS(=O)(=O)c1ccc(CNC(=O)Cc2cccs2)cc1 | . | ? | 1.1% | 17.8% | 70.8µM* | 56.2µM*
O=C(O)CCCC(=O)Nc1nc2n(n1)C(c1ccc(F)cc1)CC(c1ccc(Cl)cc1)N2 (stereo not given) | 7.1% | ? | -4.0% | 37.1% | -43.7%[12.7 µM] | 50.1µM*
CCOc1ccccc1OCCOCCN1CCN(Cc2ccccc2)CC1 | . | 0.794µM* | 79.4µM* | ? | . | 17.8µM*
Cc1ccc(N2C(=O)c3n[nH]c(C)c3C2c2cccnc2)cc1 (stereo not given) | 3.8% | -6.0% | 6.6% | 33.0% | 50.1µM* | -7.7%
Cc1cccn2c(=O)c3cc(C(=O)N(Cc4ccccc4)C(C)C)sc3nc12 | -11.8% | 78.5% | . | 138.5% | 90.7%[59 µM] | 93.9%
C#CCOCCOCCOCCNc1nc(N2CCN(C(=O)Cn3cc(CCO)nn3)CC2)nc(N2CCN(C(=O)[C@H]([C@@H](C)CC)n3cc(CCCN=C(N)N)nn3)CC2)n1 | . | -14.0% | . | 32.5% | . | .
Cc1ccc(S(=O)(=O)N[C@H](C(=O)OCC(=O)N2N=C(c3ccc(Cl)cc3)CC2c2ccco2)C(C)C)cc1 (stereo not given in full) | 0.0% | -21.2% | 79.4µM* | -6.5% | 4.5%[59 µM] | -37.4%
COc1cc(/C(C)=N/NC(=S)NC(C)C)cc(OC)c1OC | -1.4% | -28.4% | 5.1% | -24.4% | 0.6%[59 µM] | -4.9%
Cc1cc(Cl)c(S(=O)(=O)NC2CCCC2)cc1OCC(N)=O | 0.8% | -7.6% | 7.9% | 14.6% | 21.5%[12.7 µM] | -2.0%
O=C(CSC(=S)N1CCCC1)N1CCN(S(=O)(=O)c2cccc(F)c2)CC1 | 0.6% | ? | . | 33.2% | -32.9% | -5.1%
Cc1cccc2nc(CSc3nncn3-c3ccccc3)cn12 | 5.0% | -14.6% | -7.0% | 34.2% | 39.8µM* | -9.1%

Screening results as filed in PubChem.
